Assay outcomes (PubChem)
Six1-Eya2 inh – qHTS Assay for Inhibitors of the Six1/Eya2 Interaction; AlphaScreen GST-Six1/His-Eya2 binding, biochemical; hits give low values; activity change, % (concentration not given with the values); hit rate 0.56% among 360,000; in the data active means activity change below about -65%; inconclusive means mostly about -30% to -63%
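Six1/Eya2 binding was read as AlphaScreen signal after compounds were pinned into GST-Six1 plus His-tagged Eya2 (5X stock 250/500 nM) in pH 8.0 Tris/NaCl/TCEP buffer, beads added, then incubated 1 h, 37 C, dark.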
VP16 counter – VP16 counterscreen qHTS for inhibitors of ROR gamma transcriptional activity | Drosophila S2 Gal4-VP16 UAS-luciferase, luminescence, 20 h | hit rate 3.5% among 310,000 | Potency, µM (titrated, usually from 53.6 µM), without a hit: top-dose activity, negative = inhibition, actives largely listed as inhibitors | AID 2546, 2010;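 further: Gal4-VP16 expression switched on by copper sulfate through the metallothionein promoter; potency means the concentration at half of the fitted maximal effect; nearly all actives have a fitted effect of over 50% in size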
PKM2 act – qHTS Assay for Activators of Human Muscle isoform 2 Pyruvate Kinase; Pyruvate kinase PKM (Homo sapiens), P14618; purified PKM2, Kinase-Glo ATP luminescence, activation; response scale: 0% is enzyme alone, no compound; Potency, µM (highest dose often 57.5 µM), for inactives: at the top dose activation, usual class: activators; hit rate 0.34% among 260,000; further: potency means the concentration at half of the fitted maximal effect; nearly all actives have a fitted effect of over 55% in size
Target sequence (P14618 whole entry, looked up, canonical isoform): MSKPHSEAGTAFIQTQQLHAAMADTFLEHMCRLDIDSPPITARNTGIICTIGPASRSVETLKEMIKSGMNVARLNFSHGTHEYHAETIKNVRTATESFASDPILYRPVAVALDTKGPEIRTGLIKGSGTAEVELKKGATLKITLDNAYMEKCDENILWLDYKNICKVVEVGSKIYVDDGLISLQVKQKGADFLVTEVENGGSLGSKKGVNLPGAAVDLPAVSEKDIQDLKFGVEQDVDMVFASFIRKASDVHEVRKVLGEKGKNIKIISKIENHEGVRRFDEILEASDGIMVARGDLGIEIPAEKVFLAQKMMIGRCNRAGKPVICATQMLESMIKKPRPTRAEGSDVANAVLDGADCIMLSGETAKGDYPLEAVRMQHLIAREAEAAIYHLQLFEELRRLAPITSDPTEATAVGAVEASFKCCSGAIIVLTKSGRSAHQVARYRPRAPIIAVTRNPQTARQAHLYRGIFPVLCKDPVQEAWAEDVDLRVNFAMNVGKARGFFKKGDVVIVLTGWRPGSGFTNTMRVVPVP
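ATP formation by purified human PK-M2, quantified via coupled luciferase luminescence after 1 h at room temperature with 0.1 mM ADP and 0.5 mM PEP final.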
CtBP-E1A inh – qHTS Assay for Inhibitors of the CtBP/E1A Interaction. AlphaScreen GST-E1A/His-CtBP binding, 1536-well; hits give low values. activity change, % (test concentration not listed). hit rate 0.49% among 340,000; in the data active means activity change below about -65%; inconclusive means mostly about -30% to -63%
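GST-E1A and His-tagged CtBP (125 nM each as 5X stock) were preincubated with pin-transferred compound for 2 h at 37 °C in the dark, then glutathione donor and nickel acceptor beads were added for 1 h before AlphaScreen reading.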
RORg inh – qHTS for inhibitors of ROR gamma transcriptional activity | Nuclear receptor ROR-gamma (Mus musculus), P51450 | AID 2551, 2010 | Potency, µM (titrated, usually from 53.6 µM), inactives show at the highest dose activity change, negative = inhibition, actives largely listed as inhibitors | Drosophila S2 Gal4-RORgamma UAS-luciferase reporter, 20 h | hit rate 5.4% among 310,000; further: potency means the concentration at half of the fitted maximal effect; nearly all actives have a fitted effect of over 60% in size
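Stable Schneider cell line, Gal4 DNA-binding domain fused to ROR gamma, UAS-luciferase. Cmpd 1 hr RT → CuSO4 700 uM final → 20 hr RT → luciferase reagent 10 min → luminescence.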
* hit, by the source's call; ? = inconclusive; nt = no result shown; [ ] = dose if it differs, or a comment. In the library only some 5.6% were active in any assay of this set; here they are far more common. Unless noted, the call rests on the fitted dose curve; in most records, active means well fitted curve in the direction sought with a large enough effect; inconclusive means small, poorly fitted or top-dose-only effect, or another doubt; inactive means no such curve, though single readings can be large; an effect the other way counts as inactive or inconclusive. On the % scale 0 is the no-effect control and ±100 the full control effect.

SMILES	Six1-Eya2 inh	VP16 counter	PKM2 act	CtBP-E1A inh	RORg inh
Cc1ccc(NC(=O)c2cnn(-c3ccccc3)c2C)cc1C	16	?	?	-15	5µM*
Cc1c(C(=O)NC2CCCc3ccccc32)oc2ccccc12 (stereo not drawn)	5	8%	-1%	6	4.5µM*
COc1cc(NC(=O)c2ccc(C)cc2C)ccc1NC(=O)c1cc2ccccc2o1	5	?	8%	-1	1.6µM*
Cc1[nH]ccc(=O)c1Cc1c(Cl)cccc1Cl	-1	2%	nt	9	11%
Cc1ccc(NC(=S)NNC(=O)c2nn(C)c(C)c2Cl)cc1	-30	-3%	1%	?	-40%
O=C(NCc1cccs1)c1ccc(CS(=O)Cc2ccc(Cl)cc2)o1 (stereo not drawn)	3	nt	nt	6	nt
Cc1cccc(NC(=S)NCc2cccn2C)c1	-17	-4%	5%	-10	?
Cc1ncc(CO)c(/C=N/NC(=O)c2cc3c(s2)CCCC3)c1O	-88*	4%	-9%	nt	10µM*
CCCn1c(=O)c(C(=O)NNC(=O)c2ccccc2[N+](=O)[O-])c(O)c2ccccc21	nt	?	1%	nt	?
CCN(c1ccc(NC(=O)c2ccc(Cl)nc2)cc1)C(C)C	-13	26%	1%	12	?
CN1CCN(NC(=O)Nc2cccc(F)c2)CC1	6	-5%	-4%	-3	-17%
CS(=O)(=O)CCCCN=C=S	nt	-16%	nt	nt	13µM*
O=C(N/N=C/c1ccncc1)c1ccc(OCc2ccccc2)cc1	0	7%	0%	-16	0%
COc1ccccc1/C=C/C=N/n1c(-c2ccc(F)cc2)n[nH]c1=S	-13	-8%	5%	-1	2µM*
CC(C)Cn1c(N)c(C(=O)COC(=O)/C=C/c2ccccc2)c(=O)n(C)c1=O	6	nt	nt	-7	nt
CN(C)S(=O)(=O)c1cccc(NC(=O)c2sccc2-c2ccccc2)c1	-2	?	0%	7	?
O=C(O)c1ccc(-c2ccccc2C(F)(F)F)s1	nt	-12%[96.6 µM]	nt	nt	-3%[96.6 µM]
CC(/C=N\NC(=O)Cn1c(C)nc2ccccc21)=C\c1ccccc1	-6	13µM*	0%	-2	21%
COc1ccc(Nc2c(-c3ccco3)nc3ccc(C)cn23)cc1	-4	-9%[10 µM]	-1%	3	18µM*
O=C1S/C(=C\c2ccc(N3CCOCC3)o2)C(=O)N1Cc1ccc(F)cc1	-1	7.1µM*	2µM*	-11	?
C=CCNC(=S)NC(=O)c1ccc(C)c(Br)c1	-6	?	-1%	4	?
Cc1ccccc1C(=O)Nc1nnc(-c2ccncc2)o1	-15	5µM*	-12%	-4	2.8µM*
CCOc1cc(/C=C/c2ccc3cccc([N+](=O)[O-])c3n2)cc(Cl)c1O	?	-15%	-11%	0	?
CN(C)c1ccc(/C=N/NC(=O)c2ccc3c(c2)OCO3)cc1	-5	3%	nt	-2	?
Cc1ccccc1C(=O)N/N=C/c1ccc([N+](=O)[O-])s1	8	2µM*	-5%	44	1.8µM*
SMILES	Six1-Eya2 inh	VP16 counter	PKM2 act	CtBP-E1A inh	RORg inh
CCCC(NC(=S)NCC1CCCO1)C12CC3CC(CC(C3)C1)C2 (stereo not drawn)	-15	3.2µM*	11%	nt	0.45µM*
Cc1ccc(C)c(NC(=O)NCc2ccccn2)c1	-2	-21%	-1%	-6	20%
CCOc1ccccc1NC(=S)NC(=O)C1CC1	-1	0.71µM*	9%	5	?
Fc1ccccc1CNC(=S)Nc1cccc(C(F)(F)F)c1	12	7.1µM*	0%	1	7.1µM*
O=C(N/N=C/c1cccs1)c1cncc(Br)c1	-19	2µM*	2%	-11	1µM*
O=C(CC1(c2ccc(Cl)cc2)C2CC3CC(C2)CC1C3)NCCO (stereo not drawn)	0	-1%	2%	3	-7%
CCOC(=O)C1CCN(C2=C(NS(=O)(=O)c3ccc(Cl)cc3)C(=O)c3ccccc3C2=O)CC1	?	0%	-4%	-81*	-6%
